# Test results as given in PubChem BioAssay (NCI).
# This is part of a sample that, as a whole, favours compounds with a hit. Of some 79,000 tested, about 15% had one in any assay. Unmarked numbers belong to inactive results. Calls of active or inactive are those of the source. Cut-off read from the data, not from the text of the source: active = growth inhibition above about 70%; inactive = the rest.
# Legend:
# [1] = NCI Yeast Anticancer Drug Screen. Data for the rad52 strain (AID 147);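 note: 0% = growth of vehicle-treated control cultures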; settings: S. cerevisiae rad52 mutant growth inhibition, active compounds read high
# Procedure, shortened: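 Inhibition of yeast growth, referenced to vehicle controls, was the measured output for a strain with defective DNA damage repair.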
# [2] = NCI Yeast Anticancer Drug Screen. Data for the wt1 strain (AID 149);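 note: 0% = growth of vehicle-treated wt1 cultures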; settings: S. cerevisiae wt1 strain (SPY 50644) growth inhibition, active compounds read high
# Procedure, shortened: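 Compounds are added to wt1 yeast cultures. Growth is then measured. Inhibition is expressed relative to vehicle-treated controls.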
# [3] = NCI Yeast Anticancer Drug Screen. Data for the rad50EPP+ strain (AID 151);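 note: 0% = growth of vehicle-treated control cultures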; settings: S. cerevisiae rad50 mutant strain, active compounds read high
# Procedure, shortened: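 Genetically defined yeast (rad50EPP+, DNA damage repair alteration) is grown with compound, and inhibition of growth is expressed relative to vehicle-treated controls.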
# [4] = NCI Yeast Anticancer Drug Screen. Data for the mgt1 strain (AID 153); settings: S. cerevisiae mgt1 mutant growth inhibition, active compounds read high
# Procedure, shortened: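 In the mgt1 strain, test compounds were added and growth inhibition was determined relative to vehicle-treated controls.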
# [5] = NCI Yeast Anticancer Drug Screen. Data for the rad50 strain (AID 155);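 note: 0% = growth of vehicle-only cultures of the same strain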; settings: S. cerevisiae rad50 strain growth inhibition, active compounds read high
# Procedure, shortened: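 Inhibition values express reduced yeast growth in compound-treated cultures relative to vehicle-treated controls.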
# [6] = NCI Yeast Anticancer Drug Screen. Data for the mec2-1 strain (AID 157); settings: S. cerevisiae mec2-1 strain, active compounds read high
# Procedure, shortened: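 Each compound was tested on mec2-1 yeast, a strain altered in DNA damage repair or cell cycle control. Growth inhibition is reported relative to vehicle.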
# [7] = NCI Yeast Anticancer Drug Screen. Data for the rad14 strain (AID 159);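 note: 0% = growth of vehicle-treated control cultures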; settings: S. cerevisiae rad14 strain growth inhibition, active compounds read high
# Procedure, shortened: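 A mutant yeast strain defective in DNA damage repair is treated with compound; inhibition of its growth is scored against untreated, vehicle-exposed cultures.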
# [8] = NCI Yeast Anticancer Drug Screen. Data for the sgs1 mgt1 strain (AID 161);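 note: 0% = growth of cultures given vehicle only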; settings: S. cerevisiae sgs1 mgt1 strain, active compounds read high
# Procedure, shortened: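 Genetically altered yeast, compound exposure, growth inhibition relative to vehicle.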
# [9] = NCI Yeast Anticancer Drug Screen. Data for the CLN2oe strain (AID 163);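 note: 0% = growth of vehicle-only control cultures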; settings: S. cerevisiae CLN2oe strain, active compounds read high
# Procedure, shortened: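 First, the altered yeast strain was treated with each compound; second, its growth was measured; finally, inhibition was derived by comparison with vehicle controls.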
# [10] = NCI Yeast Anticancer Drug Screen. Data for the cln2 rad14 strain (AID 165);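 note: 0% = growth equal to vehicle treated cultures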; settings: S. cerevisiae cln2 rad14 strain, active compounds read high
# Procedure, shortened: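 Test compounds were added to cln2 rad14 yeast cultures; inhibition of growth was then determined by comparison with vehicle treatment.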
# [11] = NCI Yeast Anticancer Drug Screen. Data for the bub3 strain (AID 167); settings: S. cerevisiae bub3 mutant strain, active compounds read high
# Procedure, shortened: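 Steps: expose the mutant yeast strain to compound; grow alongside vehicle-treated cultures; measure growth; express inhibition against the vehicle cultures.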
# [12] = NCI Yeast Anticancer Drug Screen. Data for the wt2 strain (AID 169);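 note: 0% = growth of vehicle-treated yeast cultures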; settings: S. cerevisiae wt2 strain growth inhibition, active compounds read high
# Procedure, shortened: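 The panel's yeast strains carry defined changes in DNA repair or cell cycle genes. Each strain is grown with compound, and growth loss is scored relative to vehicle.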
# [13] = NCI Yeast Anticancer Drug Screen. Data for the mlh1 strain (AID 171);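 note: 0% = growth of vehicle-treated control cultures of the same strain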; settings: S. cerevisiae mlh1 strain growth inhibition, active compounds read high
# Procedure, shortened: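 Inhibition values reflect reduced yeast growth in the presence of compound, referenced to vehicle controls, using a strain chosen for its alteration in DNA repair or cell cycle control.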
# [14] = NCI Yeast Anticancer Drug Screen. Data for the sgs1 strain (AID 173);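 note: 0% = growth of vehicle-only control cultures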; settings: S. cerevisiae sgs1 mutant, active compounds read high
# Procedure, shortened: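 Vehicle-treated cultures served as reference for growth inhibition of a yeast strain altered in DNA damage repair or cell cycle control after compound exposure.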
# [15] = NCI Yeast Anticancer Drug Screen. Data for the mlh1 rad18 strain (AID 175); settings: S. cerevisiae mlh1 rad18 strain growth inhibition, active compounds read high
# Procedure, shortened: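 Inhibition values reflect reduced growth of mutant yeast versus vehicle-treated controls following compound exposure; the mutations affect DNA damage repair.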
# [16] = NCI Yeast Anticancer Drug Screen. Data for the rad18 strain (AID 177); settings: S. cerevisiae rad18 mutant growth inhibition, active compounds read high
# Procedure, shortened: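 Steps: expose repair-mutant yeast to compound; measure growth; express as inhibition relative to vehicle control.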
# [17] = at 5.0 µM (retest, dose inferred, filed as 0.5)
# [18] = at 50.0 µM (retest, dose inferred, filed as 5.0)
structure (smiles),measurement,setting,value
CC1(C)[C@@H]2CC[C@]1(C)[C@H](OC(=O)CSC#N)C2,growth inhibition,[1]; at 1.2 µM,0%
same,growth inhibition,[1]; at 3.7 µM,3%
same,growth inhibition,[1]; at 11.0 µM,20%
same,growth inhibition,[1]; at 33.0 µM,83% (active)
same,growth inhibition,[1]; at 100.0 µM,95% (active)
same,growth inhibition,[2]; at 1.2 µM,1%
same,growth inhibition,[2]; at 3.7 µM,4%
same,growth inhibition,[2]; at 11.0 µM,14%
same,growth inhibition,[2]; at 33.0 µM,61%
same,growth inhibition,[2]; at 100.0 µM,96% (active)
same,growth inhibition,[3]; at 1.2 µM,-1%
same,growth inhibition,[3]; at 3.7 µM,4%
same,growth inhibition,[3]; at 11.0 µM,9%
same,growth inhibition,[3]; at 33.0 µM,24%
same,growth inhibition,[3]; at 100.0 µM,50%
same,growth inhibition,[4]; at 1.2 µM,1%
same,growth inhibition,[4]; at 3.7 µM,2%
same,growth inhibition,[4]; at 11.0 µM,23%
same,growth inhibition,[4]; at 33.0 µM,90% (active)
same,growth inhibition,[4]; at 100.0 µM,98% (active)
same,growth inhibition,[5]; at 1.2 µM,1%
same,growth inhibition,[5]; at 3.7 µM,1%
same,growth inhibition,[5]; [17],-5%
same,growth inhibition,[5]; at 11.0 µM,20%
same,growth inhibition,[5]; at 33.0 µM,68%
same,growth inhibition,[5]; [18],98% (active)
same,growth inhibition,[5]; at 50.0 µM,99% (active)
same,growth inhibition,[5]; at 100.0 µM,96% (active)
same,growth inhibition,[6]; at 1.2 µM,4%
same,growth inhibition,[6]; at 3.7 µM,8%
same,growth inhibition,[6]; [17],8%
same,growth inhibition,[6]; at 11.0 µM,27%
same,growth inhibition,[6]; at 33.0 µM,86% (active)
same,growth inhibition,[6]; [18],98% (active)
same,growth inhibition,[6]; at 50.0 µM,98% (active)
same,growth inhibition,[6]; at 100.0 µM,97% (active)
same,growth inhibition,[7]; at 1.2 µM,-2%
same,growth inhibition,[7]; at 3.7 µM,-1%
same,growth inhibition,[7]; at 11.0 µM,12%
same,growth inhibition,[7]; at 33.0 µM,43%
same,growth inhibition,[7]; at 100.0 µM,97% (active)
same,growth inhibition,[8]; [17],28%
same,growth inhibition,[8]; [18],97% (active)
same,growth inhibition,[8]; at 50.0 µM,98.6% (active)
same,growth inhibition,[9]; at 1.2 µM,-3%
same,growth inhibition,[9]; at 3.7 µM,-1%
same,growth inhibition,[9]; at 11.0 µM,1%
same,growth inhibition,[9]; at 33.0 µM,47%
same,growth inhibition,[9]; at 100.0 µM,95% (active)
same,growth inhibition,[10]; [17],34%
same,growth inhibition,[10]; [18],91% (active)
same,growth inhibition,[10]; at 50.0 µM,94.8% (active)
same,growth inhibition,[11]; at 1.2 µM,2%
same,growth inhibition,[11]; at 3.7 µM,13%
same,growth inhibition,[11]; [17],14%
same,growth inhibition,[11]; at 11.0 µM,-19%
same,growth inhibition,[11]; at 33.0 µM,81% (active)
same,growth inhibition,[11]; [18],99% (active)
same,growth inhibition,[11]; at 50.0 µM,99% (active)
same,growth inhibition,[11]; at 100.0 µM,96% (active)
same,growth inhibition,[12]; at 1.2 µM,1%
same,growth inhibition,[12]; at 3.7 µM,5%
same,growth inhibition,[12]; at 11.0 µM,25%
same,growth inhibition,[12]; at 33.0 µM,89% (active)
same,growth inhibition,[12]; at 100.0 µM,97% (active)
same,growth inhibition,[13]; at 1.2 µM,7%
same,growth inhibition,[13]; at 3.7 µM,9%
same,growth inhibition,[13]; at 11.0 µM,29%
same,growth inhibition,[13]; at 33.0 µM,73% (active)
same,growth inhibition,[13]; at 100.0 µM,98% (active)
same,growth inhibition,[14]; at 1.2 µM,9%
same,growth inhibition,[14]; at 3.7 µM,23%
same,growth inhibition,[14]; at 11.0 µM,66%
same,growth inhibition,[14]; at 33.0 µM,94% (active)
same,growth inhibition,[14]; at 100.0 µM,97% (active)
same,growth inhibition,[15]; [17],9%
same,growth inhibition,[15]; [18],98% (active)
same,growth inhibition,[15]; at 50.0 µM,98.8% (active)
same,growth inhibition,[16]; at 1.2 µM,9%
same,growth inhibition,[16]; at 3.7 µM,14%
same,growth inhibition,[16]; at 11.0 µM,28%
same,growth inhibition,[16]; at 33.0 µM,92% (active)
same,growth inhibition,[16]; at 100.0 µM,96% (active)
